The source of these data is PubChem BioAssay (NCI).

Compounds without any hit were thinned out: in the full panel of roughly 83,000, 20% have a hit.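 In brief: 96-well plates, 48 h treatment, single concentration, percent growth endpoint.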 Unmarked numbers belong to inactive results. Calls of active or inactive are those of the source. How the source made its calls: active means growth percent below 10; inactive means the rest.

Common to all, as to assay: NCI-60 one-dose screen, 48 h (100 = growth as untreated, 0 = no growth, -100 = all killed)
Common to all, as to conditions: 10 µM unless noted

The test system of test [1] is BT-549 breast.
Test [2] concerns MDA-MB-435 melanoma.
Test [3] has as its system SW-620 colon.
The subject of test [4] is MCF7 breast.
Test [5] relates to HCT-116 colon.
In test [6] the test system is HCC-2998 colon.
Test [7] deals with KM12 colon.

As for `O=[N+]([O-])c1cccc(CN(Cc2cccc([N+](=O)[O-])c2O)c2ccccc2)c1O`, the growth in test [1] was 88.9%; in test [2], 91.4%; in test [3] it was 56.9%; in test [4], 84.8%; in test [5], 15.7%; in test [6], 67.1%. Further, in test [7], the growth was 88.5%.
Turning to `CSc1nc(-c2cccs2)c2c(N)[nH]nc2n1`, the growth in test [1] was 96.4%; in test [2], 117%; in test [3] it was 119%; in test [4] it was 94.3%; in test [5] it was 92.2%; in test [6], 107%. The growth in test [7] was 48.8%.
As to `COc1ccc(Nc2cc(NC(=O)CNc3cc(OC)c(Cl)c(OC)c3Cl)ncn2)cc1`, the growth in test [1] was 83.2%; in test [2] it was 74%; in test [3] it was 96.3%; in test [4], 71.7%; in test [5], 69.9%; in test [6], 95.5%. Moreover, in test [7], the growth is 81.5%.
`COc1cc(C(=O)Nc2cc(O)c(C/C=C(\C)CCC=C(C)C)c(O)c2)cc2c1O[C@]1(C)CC[C@@H](O)C(C)(C)[C@H]1C2`: the growth in test [1] was 18.4%; in test [2], 17.1%; in test [3] it was 4.02% (active); in test [4], 10.2%; in test [5] it was 13.2%; in test [6] it was 23.2%. In addition, the growth in test [7] is 13.3%.
Take `C#CCOC(=O)[C@]1(C)CCC[C@]2(C)[C@H]3C[C@H]4C(C(C)C)=C[C@]3(CC[C@H]21)[C@@H]1C(=O)CCC(=O)[C@@H]14`: the growth was 91.7% in test [1]; 97.7% in test [2]; 86.9% in test [3]; 83.2% in test [4]; 77.8% in test [5]; 102% in test [6]. For the same compound, in test [7], the growth is 87%.
For the compound `CCc1n(Cc2ccc3ccccc3c2)c2ccccc2[n+]1Cc1ccc2ccccc2c1`, the growth is 58.7% in test [1]; 46.7% in test [2]; 77.1% in test [3]; 49.6% in test [4]; 51.5% in test [5]; 58% in test [6]. The growth in test [7] was 39.6%.
With `O=C1CS/C(=N/c2nnc(-c3ccc(O)cc3)s2)N1`, the growth is 100% in test [1]; 103% in test [2]; 107% in test [3]; 89.3% in test [4]; 99.8% in test [5]; 102% in test [6]. For the same compound, the growth in test [7] was 100%.
With `COc1ccc(C2N(c3cc(OC)c(OC)c(OC)c3)C(=O)C2(F)F)cc1F` (configuration not stated), the growth is 35% in test [1]; 12.9% in test [2]; 21.2% in test [3]; 15.1% in test [4]; 5.76% (active) in test [5]; 84.2% in test [6]. Besides, the growth in test [7] was 22.9%.
With `COc1cc([C@H](C)c2ccc3ccccc3c2)cc(OC)c1OC`, the growth in test [1] was 39.1%; in test [2], 0.308% (active); in test [3], 28.5%; in test [4], 14.8%; in test [5] it was 6.72% (active); in test [6], 26.5%. Besides, the growth in test [7] was 19.6%.
Consider `COc1cc(/C=C/C(=O)c2cccs2)ccc1OCc1ccc(Cl)nc1`, for which the growth in test [1] is 91.4%; in test [2] it was 76.7%; in test [3], 58.2%; in test [4] it was 9.24% (active); in test [5], 75.1%; in test [6], 99.8%. The growth in test [7] is 28.5%.
Turning to `Cc1ccc(SC2c3ccc(C)cc3Oc3nc(N)c(C#N)c(N)c32)cc1` (configuration not stated), the growth was 78.9% in test [1]; 91.6% in test [2]; 64.6% in test [3]; 5.14% (active) in test [4]; 81.7% in test [5]; 103% in test [6]. The growth in test [7] was 96.8%.
With `CC(=O)OCC1OC(OC2C(COC(C)=O)OC(OCCC[S-])C(OC(C)=O)C2OC(C)=O)C(OC(C)=O)C(OC(C)=O)C1OC(C)=O.[Au+].c1ccc(CN2[CH-]N(Cc3ccccc3)C(c3ccccc3)=C2c2ccccc2)cc1` (configuration not stated), the growth in test [1] is 25.3%; in test [2] it was 18.9%; in test [3], 18.5%; in test [4] it was 7.42% (active); in test [5] it was 9.17% (active); in test [6] it was 45.2%. The growth in test [7] is 26.7%.
For `Cn1nc(C(F)(F)F)c(-c2cc(C(F)(F)F)cc(C(F)(F)F)c2)c1-c1ccc(OCc2ccc(Cl)cc2)cc1O`, the growth in test [1] was 2.72% (active); in test [2], 11.4%; in test [3], 13.1%; in test [4], 3.01% (active); in test [5] it was 3.65% (active); in test [6], 5.78% (active). In addition, the growth in test [7] is 5.04% (active).
Turning to `Cc1nc(C)c(C)nc1C`, the growth is 110% in test [1]; 108% in test [2]; 103% in test [3]; 101% in test [4]; 98.4% in test [5]; 95.6% in test [6]. Also, in test [7], the growth is 105%.
As to `Nc1cc(N)nc(SCC(=O)O)n1`, the growth in test [1] was 109%; in test [2], 109%; in test [3], 104%; in test [4], 105%; in test [5], 99.1%; in test [6], 101%. Further, the growth in test [7] is 104%.
Turning to `O=C1CC(c2ccc(O)c(O)c2)Oc2cc(O)c([C@@H]3O[C@H](CO)[C@@H](O)[C@H](O)[C@H]3O)c(O)c21` (some centres not stated), the growth in test [1] was 102%; in test [2], 105%; in test [3], 98.4%; in test [4], 108%; in test [5] it was 93.9%; in test [6], 108%. Besides, the growth in test [7] is 109%.
